Sampled rows, rich in hits. Any-hit rate of the full collection: about 19%.
S-ASM inh: inhibitors of human secretory acid sphingomyelinase | actives 0.006% (n = 340,000) | P17405 | placental ASM, HMU-PC fluorogenic substrate, 60 min | Potency, µM (doses to about 57.5 µM), for inactives: at the highest dose activity change, negative = inhibition, hits mostly inhibitors; further: potency means the concentration at half of the fitted maximal effect
Target sequence (P17405 47-631 limits assumed): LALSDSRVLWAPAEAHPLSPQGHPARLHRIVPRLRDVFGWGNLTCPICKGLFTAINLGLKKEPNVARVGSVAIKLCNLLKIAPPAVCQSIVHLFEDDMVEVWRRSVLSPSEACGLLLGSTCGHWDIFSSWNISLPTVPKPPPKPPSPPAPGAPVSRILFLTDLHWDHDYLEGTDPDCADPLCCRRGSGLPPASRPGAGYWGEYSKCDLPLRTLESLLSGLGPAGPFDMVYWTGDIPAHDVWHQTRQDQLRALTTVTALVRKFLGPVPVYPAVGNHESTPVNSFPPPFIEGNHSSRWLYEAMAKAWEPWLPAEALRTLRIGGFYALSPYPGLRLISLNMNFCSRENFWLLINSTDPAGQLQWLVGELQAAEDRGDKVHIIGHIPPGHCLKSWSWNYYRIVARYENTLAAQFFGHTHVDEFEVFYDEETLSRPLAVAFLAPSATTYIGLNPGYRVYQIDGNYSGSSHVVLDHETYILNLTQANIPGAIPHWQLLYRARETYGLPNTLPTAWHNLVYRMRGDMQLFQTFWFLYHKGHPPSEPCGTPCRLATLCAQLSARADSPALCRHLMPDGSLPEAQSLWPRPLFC
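Fluorogenic HMU-PC substrate (9 uM final) is turned over by placental ASM in 60 min at 37 C after a 10 min compound preincubation. Reaction ended by alkaline stop (pH 10), with fluorescence read at 386/447 nm.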
TGFb SMAD3 inh: TGF-b pathway inhibition; Potency, µM (highest dose often 46.1 µM), inactives show at the top dose activity, negative = inhibition, hits mostly inhibitors; actives 1.2% (n = 410,000); HepG2 CAGA-GFP TGF-b/SMAD3 reporter, GFP fluorescence, 18 h; TGF-beta stimulated, 500 pg/mL final; further: potency means the concentration at half of the fitted maximal effect; on the % scale 0 is the no-effect control and ±100 the full control effect; nearly all actives have a fitted effect of over 65% in size
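Inhibition of TGF-beta-driven CAGA-GFP reporter expression in HEPG2 cells is measured by cellular GFP fluorescence after 18 h stimulation with 500 pg/mL recombinant TGF-beta in 1% FBS medium at 37 degrees C.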
TDP1 cell CPT: DT40-hTDP1 cell growth loss with CPT; chicken DT40 Tdp1-/-;hTDP1 cells + 20 nM CPT, ATP luminescence, 48 h; Potency, µM (titrated, usually from 46.2 µM), for the others: top-dose activity change, negative = growth inhibition, most hits filed as inhibitors; actives 12% (n = 420,000); further: potency means the concentration at half of the fitted maximal effect; on the % scale 0 is the no-effect control and ±100 the full control effect; nearly all actives have a fitted effect of over 55% in size
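Cell growth measured by CellTiter-Glo luminescence after a minimum 48 h, 37 C compound exposure with 20 nM CPT in Tdp1-knockout DT40 cells stably expressing hTDP1, seeded 400/well; qHTS titration format.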
DT40 TDP1 no CPT: qHTS for Inhibitors of human tyrosyl-DNA phosphodiesterase 1 (TDP1): qHTS in cells in absence of CPT. DT40 Tdp1-/- hTDP1 cells, no CPT, ATP luminescence, 48 h. Potency, µM (titrated, usually from 46.2 µM), for inactives: at the top dose activity change, negative = growth inhibition, most hits filed as inhibitors. actives 15% (n = 420,000). AID 686978, 2013; further: potency means the concentration at half of the fitted maximal effect; on the % scale 0 is the no-effect control and ±100 the full control effect; nearly all actives have a fitted effect of over 55% in size
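Chicken DT40 Tdp1-/- cells stably complemented with human TDP1 were seeded at 400 cells/well with DMSO in place of 20 nM camptothecin. After compound pinning, cells grew at least 48 hr at 37 °C; viability read by CellTiter-Glo luminescence.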
HepG2 viability: HepG2 cytotoxicity, counter-screen for TGF-b inhibitors | actives 0.76% (n = 410,000) | HepG2 CAGA-GFP viability, ATP luminescence, 18 h | Potency, µM (doses to about 46.1 µM), for inactives: at the top dose activity change, negative = cytotoxicity, hits mostly cytotoxic; further: potency means the concentration at half of the fitted maximal effect
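CellTiter-Glo luminescence gave cytotoxicity after 18 hours at 37 degrees C. The cells were HepG2 CAGA-GFP in 1% FBS DMEM, stimulated with 500 pg/mL TGF-beta after compound addition. %Activity was normalised to no-cell wells (complete cell-killing) and DMSO (no toxicity), and curves were fitted and classified.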
IL-1B inflam inh: inhibitors of inflammasome signaling (IL-1 beta secretion). THP-1 LPS/ATP IL-1B secretion, AlphaLISA, 16 h; active compounds read low. activity change, % at 57.5 µM. actives 4.7% (n = 360,000). AID 743279; in the data active means activity change below about -50%; inconclusive means mostly about -30% to -49%; further: on the % scale 0 is the no-effect control and ±100 the full control effect
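THP-1 cells pretreated 1 hr with compounds (up to 57.5 uM final), then stimulated with LPS (250 ng/mL final) plus ATP (1.25 mM final); secreted IL-1B measured by AlphaLISA after 16 hr, decreased signal indicating inhibition.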
* marks the source's active call; other numbers are inactive results; i = inactive; ? = inconclusive; nt = no result shown; ! = a repeat was not active; [ ] = another dose, or the depositor's remark. Unless noted, the call rests on the fitted dose curve; in most records, active means well fitted curve in the direction sought with a large enough effect; inconclusive means small, poorly fitted or top-dose-only effect, or another doubt; inactive means no such curve, though single readings can be large; an effect the other way counts as inactive or inconclusive.

SMILES	S-ASM inh	TGFb SMAD3 inh	TDP1 cell CPT	DT40 TDP1 no CPT	HepG2 viability	IL-1B inflam inh
Cc1ccc(-n2nnnc2SCn2nnc3ccccc3c2=O)cc1	0%	-16%	?	13µM*	4%	-5
O=[N+]([O-])c1cccc(-c2nnc3ccc4ccccc4n23)c1	-1%	-5%	16µM*	13µM*	3%	15
Cn1nc2c(c1C(=O)N1CCCC(C(=O)c3cc(F)ccc3F)C1)CCCC2 (stereo not drawn)	-1%	-4%	16µM*	-36%	-16%	7
CC1Sc2ccc(S(=O)(=O)N3CCC(C(=O)NCc4ccc(Cl)cc4)CC3)cc2NC1=O (stereo not drawn)	-18%	?	16µM*	15µM*	3%	-20
COc1ccc(S(=O)(=O)Nc2ccc3c(c2)sc(=O)n3C)cc1Cl	nt	?	23µM*	18µM*	-35%	nt
Cc1cc(C)nc(NC(=NCCc2c[nH]c3ccc(Cl)cc23)NC(=O)c2ccccc2C)n1	nt	-5%	nt	nt	-13%	nt
Cc1onc(-c2ccccc2Cl)c1C(=O)Nc1cccc2nsnc12	190%	-4%	?	?	-11%	6
CC(=O)c1c(C(C)=O)c(C)n(Cc2ccccc2)c1C	1%	-11%	-19%	?	-4%	10
CCOC(=O)C1(C)NC(c2ccc(N(C)C)cc2)C2C(=O)N(c3ccc(OC)cc3)C(=O)C21 (stereo not drawn)	-1%	-2%	9%	-13%	-2%	-14
CCOc1ccc(NC(=O)CN(C)C(=O)c2ccc(NC3CC3)c([N+](=O)[O-])c2)cc1OCC	-6%	-13%	-19%	-40%	-14%	-22
Cc1ccc(-c2nn(-c3ccccc3)cc2C=C2SC(=S)N(CCS(=O)(=O)O)C2=O)cc1	nt	?	-23%	?	-13%	-3
COc1ccc(-c2nn(-c3ccccc3)cc2C(=O)Nc2ccccc2OC)cc1	nt	-1%	16µM*	21µM*	-8%	nt
CCn1c2ccccc2c2cc(CN3CCN(Cc4ccccc4Cl)CC3)ccc21	nt	?	?	?	-33%	nt
Nc1ncnc2c1ccn2[C@H]1CN(Cc2ccc(Cl)cc2)C[C@@H](CO)O1	nt	-6%	16µM*	13µM*	1%	51
N#CC[n+]1cc(-c2ccc(Cl)cc2)n2c1CCC2	4%	-6%	-5%	0%	1%	17
COc1ccc(N=Cc2c(O)n(-c3ccc(OC)cc3)c(=O)c3ccccc23)cc1	317%	-9%	-28%	-40%	0%	-20
Cc1ccccc1OCC(O)Cn1c(=N)n(CCN2CCOCC2)c2ccccc21 (stereo not drawn)	0%	17%	?	?	-31%	-54*!
CCOc1ccc(CCNC(c2nnc(-c3ccccc3)o2)c2ccccc2Cl)cc1OCC (stereo not drawn)	nt	?	15µM*	15µM*	-12%	nt
CC(NC(=O)c1cc(S(=O)(=O)N(C)C)ccc1N1CCCC1)C1CC2CCC1C2 (stereo not drawn)	4%	9%	2%	-17%	1%	-3
O=C(Nc1ccc2c(c1)OCO2)c1ccc2sc([C@H]3C[C@H](O)[C@@H](CO)O3)nc2c1	nt	10%	-5%	-25%	3%	22
COc1ccc(NC(=O)c2ccc3c(c2)sc2nc(-c4ccc(OC)cc4)cn23)cc1	nt	-30%	-5%	-4%	-1%	nt
OC(CN1CCN(Cc2ccccc2)CC1)Cn1c2ccccc2c2ccccc21 (stereo not drawn)	0%	?	23µM*	?	-59%	-28
CCOC(=O)c1ccc(S(=O)(=O)Nc2ccccc2-c2nnn(CC)n2)cc1	5%	-5%	15µM*	9.2µM*	1%	-16
CC(=O)NC(c1ccccc1)c1nc(-c2ccc3ccccc3c2)cs1 (stereo not drawn)	nt	?	16µM*	?	-36%	-21
Cc1cc(Br)ccc1NC(=O)CN(C)C(=O)c1ccccc1OCc1c(C)noc1C	nt	-14%	?	?	2%	-3
SMILES	S-ASM inh	TGFb SMAD3 inh	TDP1 cell CPT	DT40 TDP1 no CPT	HepG2 viability	IL-1B inflam inh
COc1ccc(CNC(=O)C2CCN(S(=O)(=O)c3ccc4c(c3)NC(=O)C(C)S4)CC2)cc1 (stereo not drawn)	-5%	-7%	?	?	-12%	8
CCOC(=O)C1=C(CN2CCC(C)CC2)NC(=O)NC1c1ccc(F)cc1 (stereo not drawn)	nt	-12%	-5%	-26%	-24%	nt
CCOc1ccc(-c2cn3c(n2)sc2cc(C(=O)NCCc4ccc(OC)c(OC)c4)ccc23)cc1	nt	-19%	12µM*	10µM*	-42%	nt
Cc1ccnc(NC(=O)/C=C/c2cccs2)c1	-2%	-24%	?	12µM*	-26%	-98*
O=C(Nc1cccc(C(F)(F)F)c1)c1cccnc1NCCc1ccccc1	54%	?	?	16µM*	-102%	-67*
COCCOc1ccc(C(F)(F)F)cc1NC(=O)COC(=O)Cc1c[nH]c2ccccc12	-14%	0%	-23%	2%	-22%	-3
Cc1cc(C)c2nc(NNC(=O)c3cc(-c4cccs4)nc4ccccc34)sc2c1	0%	?	4.6µM*	5.2µM*	-26%	115
Cn1nnnc1SCC(=O)Nc1ncc(Cl)cc1Cl	-1%	3%	8%	-6%	-2%	3
CN(CC(=O)Nc1cccc(F)c1)C(=O)c1ccc(C2SCCS2)cc1	1%	?	?	?	-12%	?
CC(=O)Nc1ccc(S(=O)(=O)N2CCN(C(=O)c3ncoc3-c3ccccc3)CC2)cc1	2%	7%	?	12µM*	1%	14
COc1ccccc1Nc1nc(-c2cccc([N+](=O)[O-])c2)nc2ccccc12	-7%	17%	23µM*	18µM*	-3%	5
CC(C)(C)OC(=O)N1CCCC(C(=O)Nc2ccc(C(=O)N3CCCCC3)cc2)C1 (stereo not drawn)	1%	?	?	?	-34%	-4
O=C(O)C1=C(C2CCCCC2)C(=O)c2ccccc21	1%	9%	-25%	-30%	-21%	-55*
CC(OC(=O)C1CC1C)C(=O)Nc1ncc(Cl)cc1Cl (stereo not drawn)	-4%	-12%	11%	2%	-3%	4
Cc1cccc(NC(=O)C2CCCN(S(=O)(=O)c3cccc4nonc34)C2)c1C (stereo not drawn)	nt	7%	?	?	0%	nt
